Compounds without any hit were thinned out: in the full panel of roughly 83,000, 20% have a hit.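 In brief: 96-well plates, 48 h treatment, single concentration, percent growth endpoint.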 Calls of active or inactive are those of the source.

The test relates to NCI-H460 lung. As to the kind of experiment: NCI-60 one-dose screen, 48 h (100 = growth as untreated, 0 = no growth, -100 = all killed). The settings on record: 10 µM unless noted. How it is done:
Growth inhibition of the NCI-H460 human Non-Small Cell Lung tumor cell line is measured as a screen for anti-cancer activity. Cells are grown in 96 well plates and exposed to the test compound for 48 hours. Compounds are tested at a single concentration, which is 10^-5 M for most compounds. The reported endpoint is percent growth (GI% or GIPRCNT), where numbers from 0 - 100% represent growth inhibition, and numbers from -100% - 0 represent cell death. For example, a value of 40 represents 60% growth inhibition. A value of 0 means no net growth occurred over the course of the experiment. A value of -40 indicates 40% of cells at the beginning of the experiment died by the end of the experiment. A value of -100 means all cells are dead at the end of the experiment.
NCI-60 Human Tumor Cell Lines Screen was performed using the standard one-dose NCI protocol, which is described in more detail at https://dtp.cancer.gov/discovery_development/nci-60/default.htm.
Compounds with GIPRCNT values below 10 were considered active. Activity score was based on GIPRCNT using the following formula: […]
Score is 0 for GIPRCNT values of 100 or above, 50 for GIPRCNT values of 0, and 100 for GIPRCNT values of -100.
With `Cc1cccc(Nc2nc3ccccc3nc2/C=C/c2ccc(F)cc2)c1`, the growth is 95.4% (inactive).
As for `N/C(=N\c1nc2ccccc2s1)NC(=O)Nc1ccccc1Br`, the figure is -26.1% (active).
Turning to `CC1=C(C(=O)OCc2ccccc2)C(c2c(O)cc(O)cc2O)n2c(nc3ccccc32)N1` (stereo not given), the growth was 29.6% (inactive).
As for `Nc1nnc(-c2c[nH]c3ccc(Br)cc23)c(-c2c[nH]c3ncc(Br)cc23)n1`, the figure is 27.7% (inactive); as for `COc1cccc(/C=C/c2nc3ccccc3c(=O)n2CC(=O)Nc2ccc(Cl)cc2)c1`, 47.4% (inactive); as for `C=C1CC[C@@H]2[C@]3(C)COC(c4cn(-c5ccccc5)nc4-c4cccc([N+](=O)[O-])c4)O[C@@H]3CC[C@@]2(C)[C@@H]1C/C=C1/C(=O)OC[C@H]1O` (stereo not given in full), 2.24% (active).
As for `N#Cc1c(-c2ccc(Br)cc2)nc2n[nH]c(-c3ccc(Br)cc3)c2c1-c1ccc(C(F)(F)F)cc1`, the figure is 3.96% (active); as for `NS(=O)(=O)c1ccc(-n2cc(-c3cccc(NC(=O)c4cc(N5CCOCC5)cc(C(F)(F)F)c4)c3)nn2)cc1`, 64.3% (inactive).
Regarding `CN1CCc2c(sc3ncnc(N/N=C/c4ccc(Cl)cc4Cl)c23)C1`, the growth is 10.1% (inactive).
As for `CC1(c2cc3cc(Br)ccc3oc2=O)NC(=O)c2c(/C=C/C(=O)OC3CC4CCC3(C)C4(C)C)cccc2N1` (stereo not given), the figure is 73.6% (inactive); as for `CC(C)c1ccc2c(N)c(C(=O)Nc3ccc(C(F)(F)F)cn3)sc2n1`, 61.6% (inactive).
As for `CN(C)c1ccnc(CNCCSC2(c3ccc(C(F)(F)F)cc3)c3ccccc3C=Cc3ccccc32)c1`, the figure is -89.4% (active); as for `COc1ccc(-c2nnc3ccc(N/N=C/c4ccc(O)cc4)nn23)cc1`, 44.3% (inactive).
Consider `COc1cc2c(c(OC)c1OC)C(=O)CC(c1cccc(NC(=O)c3cccc([N+](=O)[O-])c3)c1)O2` (stereo not given), for which the growth was 35.4% (inactive).
As for `COc1cc(/C=C/C(=O)c2ccccc2)ccc1Oc1nc(Nc2ccc(F)cc2)nc(N(C)C)n1`, the figure is 18.1% (inactive); as for `CCOC(=O)C1=C(N)N(c2ccccc2)C2=C(C(=O)CC(C)(C)C2)C1c1ccc(Cl)cc1Cl` (stereo not given), 18.3% (inactive); as for `O=C(c1ccccc1)C(c1c[nH]c2ccccc12)c1c[nH]c2ccccc12`, 29.8% (inactive).
Turning to `COc1cc(/C=C2\C(=N)N=C(SCc3nc4ccccc4[nH]3)NC2=O)ccc1O`, the growth was 102% (inactive).
With `NS(=O)(=O)c1ccc(N=Nc2c(O)n(CC(=O)Nc3ccccc3)c3ccccc23)cc1` the figure was 4.09% (active); with `CC(=O)Nc1cccc(Nc2nc(NCc3ccccc3)c3ccccc3n2)c1`, -79.5% (active); with `COc1ccc(C(SCCNCc2cc(N(C)C)ccn2)(c2ccccc2)c2ccccc2)cc1`, -58.6% (active).
As for `CN1CCN(c2ccc(C(=O)/C=C/c3ccc(Br)cc3)cc2)CC1`, the figure is 64.4% (inactive).
On to `CN(C)c1nc(NCCNS(=O)(=O)c2ccc(C(=O)/C=C/c3ccc(F)cc3)cc2)nc(Nc2ccc(F)cc2)n1`, for which the growth was -75.2% (active).
As to `Cc1cccc(NC(=O)CN2CCN(c3ncnc4c3cnn4-c3ccccc3)CC2)c1`, the growth is 73% (inactive).
As to `COc1ccc(C(=O)/C=C/c2ccc3ccccc3c2)cc1S(N)(=O)=O`, the growth is 2.36% (active).
On to `COc1ccc(NC(=O)Cn2c(/C=C/c3cccc([N+](=O)[O-])c3)nc3ccccc3c2=O)cc1`, for which the growth was 63% (inactive).
As for `COc1ccc2c(c1)c(-c1cc3nc(-c4cn(C)c5ncc(Br)cc45)cc(N)n3n1)cn2C`, the figure is -35.4% (active); as for `O=C(/C=C/c1cccc(OCc2ccccc2)c1)c1nc2ccccc2[nH]1`, 63% (inactive); as for `CN(C)c1ccnc(NCCCSC(c2ccccc2)(c2ccccc2)c2ccccc2)c1`, -19.2% (active).
As for `CN(C)c1nc(NCCNS(=O)(=O)c2ccc(C(=O)/C=C/c3ccc(Cl)cc3)cc2)nc(Nc2ccc(F)cc2)n1`, the figure is -67.9% (active).
Turning to `Cc1ccc(C2CC(c3ccc(S(=O)(=O)NCCNc4nc(Nc5ccc(F)cc5)nc(N(C)C)n4)cc3)=Nc3c(N)nc(N)nc3N2)cc1` (stereo not given), the growth was 38.2% (inactive).
`COc1ccc(C2=NN(c3ccccc3)C(c3ccc(OCc4ccccc4)c(OC)c3)C2)cc1OC` (stereo not given): the growth is 104% (inactive).
With `N#Cc1c(-c2ccccc2Cl)cc(-c2ccc3ccccc3c2)[nH]c1=O` the figure was -13.8% (active); with `COCOc1ccc2c(=O)c(C)c(C(=O)N[C@@H](Cc3ccccc3)C(O)C(=O)NCCc3ccc(OC)cc3)oc2c1` (stereo not given in full), 133% (inactive).
As for `COc1ccc2c(c1)C(=N/N=C(\C)c1ccc(OC)c(S(N)(=O)=O)c1)C(=O)N2`, the figure is 101% (inactive); as for `CC(=O)Nc1ccc(-c2nc3cc(-c4ccc(O)cc4)ccc3n2C)cc1`, 33.8% (inactive).
As for `CCOP(=O)(OCCCl)c1nc(-c2ccc(C)cc2)oc1NCc1ccccc1` (stereo not given), the figure is 73.2% (inactive).
Regarding `COc1cc(-c2nc3ccc(C)cc3[nH]2)ccc1OCc1nnc(-c2ccc(Br)cc2)o1`, the growth was 31.3% (inactive).
For `O=c1oc2ccccc2cc1-c1csc(N=Nc2c(O)[nH]c3ccc(Cl)cc23)n1`, the growth is 109% (inactive).
In the case of `Cc1ccc(-c2nc(C#N)c(S(=O)(=O)N3CCN(S(=O)(=O)c4ccc(Cl)cc4)CC3)o2)cc1`, the growth is 99.6% (inactive).

These data come from PubChem BioAssay (NCI).
